Laboratory results: PubChem BioAssay (NCI)
About 79,000 compounds went through this panel and 15% of them were active in at least one assay; those are over-represented in the sample as a whole. The source made the active and inactive calls. Rule as the data show it: active = growth inhibition above about 70%; inactive = the rest.

Tests used:
[1] = NCI Yeast Anticancer Drug Screen. Data for the rad52 strain (AID 147);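 also: 0% = growth of vehicle-treated control cultures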; details: S. cerevisiae rad52 mutant growth inhibition, hits give high values
Outline: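 Read-out: growth inhibition versus vehicle-treated controls. Cells were a DNA repair-deficient yeast strain treated with compounds.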

[2] = NCI Yeast Anticancer Drug Screen. Data for the wt1 strain (AID 149);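 also: 0% = growth of vehicle-treated wt1 cultures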; details: S. cerevisiae wt1 strain (SPY 50644) growth inhibition, hits give high values
Outline: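 Using yeast strain wt1, compound-induced growth inhibition was determined against vehicle-treated cultures.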

[3] = NCI Yeast Anticancer Drug Screen. Data for the rad50EPP+ strain (AID 151);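 also: 0% = growth of vehicle-treated control cultures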; details: S. cerevisiae rad50 mutant strain, hits give high values
Outline: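 Growth inhibition read against vehicle controls in rad50EPP+ yeast, a strain altered in DNA damage repair, after compound exposure.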

[4] = NCI Yeast Anticancer Drug Screen. Data for the mgt1 strain (AID 153); details: S. cerevisiae mgt1 mutant growth inhibition, hits give high values
Outline: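 mgt1 yeast grown with test compound; read-out is growth inhibition versus vehicle-treated cultures.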

[5] = NCI Yeast Anticancer Drug Screen. Data for the rad50 strain (AID 155);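 also: 0% = growth of vehicle-only cultures of the same strain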; details: S. cerevisiae rad50 strain growth inhibition, hits give high values
Outline: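 Relative growth inhibition (compound vs vehicle) was measured in yeast with a defined repair-gene alteration.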

[6] = NCI Yeast Anticancer Drug Screen. Data for the mec2-1 strain (AID 157); details: S. cerevisiae mec2-1 strain, hits give high values
Outline: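 Yeast mec2-1 mutant treated with compound. Readout: growth inhibition vs vehicle controls.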

[7] = NCI Yeast Anticancer Drug Screen. Data for the rad14 strain (AID 159);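 also: 0% = growth of vehicle-treated control cultures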; details: S. cerevisiae rad14 strain growth inhibition, hits give high values
Outline: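 Screen for anticancer potential: a yeast strain altered in DNA damage repair is grown with compound, and reduced growth is quantified against vehicle controls.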

[8] = NCI Yeast Anticancer Drug Screen. Data for the sgs1 mgt1 strain (AID 161);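 also: 0% = growth of cultures given vehicle only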; details: S. cerevisiae sgs1 mgt1 strain, hits give high values
Outline: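 Read-out: growth inhibition vs vehicle controls. Cells: mutant yeast strain deficient in DNA damage repair.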

[9] = NCI Yeast Anticancer Drug Screen. Data for the CLN2oe strain (AID 163);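 also: 0% = growth of vehicle-only control cultures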; details: S. cerevisiae CLN2oe strain, hits give high values
Outline: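 Read-out: yeast growth inhibition, expressed relative to vehicle-only controls. The strain bears an engineered cell-cycle alteration.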

[10] = NCI Yeast Anticancer Drug Screen. Data for the cln2 rad14 strain (AID 165);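 also: 0% = growth equal to vehicle treated cultures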; details: S. cerevisiae cln2 rad14 strain, hits give high values
Outline: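 cln2 rad14 yeast strain; compound exposure; growth inhibition read vs vehicle controls.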

[11] = NCI Yeast Anticancer Drug Screen. Data for the bub3 strain (AID 167); details: S. cerevisiae bub3 mutant strain, hits give high values
Outline: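 Screening used yeast with an engineered genetic alteration affecting cell cycle control. Compound-exposed cultures were compared with vehicle cultures, and reduced growth was taken as inhibition.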

[12] = NCI Yeast Anticancer Drug Screen. Data for the wt2 strain (AID 169);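 also: 0% = growth of vehicle-treated yeast cultures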; details: S. cerevisiae wt2 strain growth inhibition, hits give high values
Outline: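 Read-out: growth inhibition versus vehicle-treated control cultures after compound exposure of the yeast strain.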

[13] = NCI Yeast Anticancer Drug Screen. Data for the sgs1 strain (AID 173);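 also: 0% = growth of vehicle-only control cultures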; details: S. cerevisiae sgs1 mutant, hits give high values
Outline: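 Read-out: yeast growth inhibition relative to vehicle controls, following compound exposure of a strain with a defined DNA repair/cell cycle alteration.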

[14] = NCI Yeast Anticancer Drug Screen. Data for the mlh1 rad18 strain (AID 175); details: S. cerevisiae mlh1 rad18 strain growth inhibition, hits give high values
Outline: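 Yeast w/ defined DNA-repair lesions; compound exposure; growth vs vehicle controls → % inhibition.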

[15] = NCI Yeast Anticancer Drug Screen. Data for the mlh1 strain (AID 171);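 also: 0% = growth of vehicle-treated control cultures of the same strain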; details: S. cerevisiae mlh1 strain growth inhibition, hits give high values
Outline: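 Read-out: growth inhibition versus vehicle controls. Strain: engineered yeast with a defined DNA repair or cell cycle defect, compound-treated.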

[16] = NCI Yeast Anticancer Drug Screen. Data for the rad18 strain (AID 177); details: S. cerevisiae rad18 mutant growth inhibition, hits give high values
Outline: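 Readout: growth inhibition vs vehicle controls. Cells: genetically altered yeast strain, DNA repair defect.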

[17] = at 5.0 µM (retest, dose inferred, filed as 0.5)
[18] = at 50.0 µM (retest, dose inferred, filed as 5.0)

Measured: growth inhibition

Nc1cc2c(cc1N)-c1ccccc1C2=O
inactive: [1]; at 1.2 µM -3% | [1]; at 3.7 µM -3% | [1]; at 11.0 µM 2% | [1]; at 33.0 µM 23% | [2]; at 1.2 µM -2% | [2]; at 3.7 µM -3% | [2]; at 11.0 µM -4% | [2]; at 33.0 µM 3% | [2]; at 100.0 µM 36% | [3]; at 1.2 µM 1% | [3]; at 3.7 µM 9% | [3]; at 11.0 µM 18% | [3]; at 33.0 µM 31% | [4]; at 1.2 µM -3% | [4]; at 3.7 µM -2% | [4]; at 11.0 µM -2% | [4]; at 33.0 µM 1% | [5]; at 1.2 µM 0% | [5]; at 3.7 µM -57% | [5]; [17] 4% | [5]; at 11.0 µM 19% | [5]; at 33.0 µM 37% | [5]; [18] 67% | [6]; at 1.2 µM -2% | [6]; at 3.7 µM -4% | [6]; [17] 0% | [6]; at 11.0 µM -1% | [6]; at 33.0 µM 9% | [6]; [18] 23% | [6]; at 50.0 µM 39% | [7]; at 1.2 µM -1% | [7]; at 3.7 µM 3% | [7]; at 11.0 µM 8% | [7]; at 33.0 µM 26% | [8]; [17] -8% | [8]; [18] 17% | [8]; at 50.0 µM -11.9% | [9]; at 1.2 µM -3% | [9]; at 3.7 µM 0% | [9]; at 11.0 µM 2% | [9]; at 33.0 µM 2% | [9]; at 100.0 µM 13% | [10]; [17] -10% | [10]; [18] 15% | [10]; at 50.0 µM -0.1% | [11]; at 1.2 µM -2% | [11]; at 3.7 µM 1% | [11]; [17] 0% | [11]; at 11.0 µM 0% | [11]; at 33.0 µM 4% | [11]; [18] 49% | [11]; at 50.0 µM 45.1% | [11]; at 100.0 µM 65% | [12]; at 1.2 µM -3% | [12]; at 3.7 µM 6% | [12]; at 11.0 µM -2% | [12]; at 33.0 µM 1% | [12]; at 100.0 µM 41% | [13]; at 1.2 µM -3% | [13]; at 3.7 µM -3% | [13]; at 11.0 µM -1% | [13]; at 33.0 µM 6% | [14]; [17] 0% | [14]; [18] 57% | [14]; at 50.0 µM 68.7%
active: [1]; at 100.0 µM 87% | [3]; at 100.0 µM 70% | [4]; at 100.0 µM 95% | [5]; at 50.0 µM 71.4% | [5]; at 100.0 µM 92% | [6]; at 100.0 µM 70% | [7]; at 100.0 µM 97% | [13]; at 100.0 µM 74%

Fc1cc(F)c(F)c(S)c1F
active: [1]; at 100.0 µM 98% | [2]; at 100.0 µM 97% | [3]; at 33.0 µM 90% | [3]; at 100.0 µM 98% | [4]; at 100.0 µM 97% | [5]; [18] 91% | [5]; at 50.0 µM 87.9% | [5]; at 100.0 µM 97% | [6]; [18] 97% | [6]; at 50.0 µM 92.3% | [6]; at 100.0 µM 99% | [7]; at 100.0 µM 96% | [8]; [18] 89% | [8]; at 50.0 µM 83.7% | [9]; at 100.0 µM 98% | [10]; [18] 83% | [10]; at 50.0 µM 79.5% | [11]; at 33.0 µM 84% | [11]; [18] 98% | [11]; at 50.0 µM 90.9% | [11]; at 100.0 µM 99% | [12]; at 100.0 µM 98% | [15]; at 33.0 µM 72% | [15]; at 100.0 µM 98% | [13]; at 100.0 µM 98% | [14]; [18] 99% | [14]; at 50.0 µM 74.5% | [16]; at 100.0 µM 96%
inactive: [1]; at 1.2 µM -44% | [1]; at 3.7 µM -10% | [1]; at 11.0 µM -38% | [1]; at 33.0 µM 29% | [2]; at 1.2 µM -31% | [2]; at 3.7 µM -26% | [2]; at 11.0 µM -39% | [2]; at 33.0 µM 36% | [3]; at 1.2 µM -51% | [3]; at 3.7 µM -18% | [3]; at 11.0 µM 45% | [4]; at 1.2 µM -78% | [4]; at 3.7 µM -74% | [4]; at 11.0 µM -56% | [4]; at 33.0 µM 48% | [5]; at 1.2 µM -43% | [5]; at 3.7 µM -28% | [5]; [17] -12% | [5]; at 11.0 µM -32% | [5]; at 33.0 µM 25% | [6]; at 1.2 µM -56% | [6]; at 3.7 µM -55% | [6]; [17] -19% | [6]; at 11.0 µM -6% | [6]; at 33.0 µM 10% | [7]; at 1.2 µM -47% | [7]; at 3.7 µM -44% | [7]; at 11.0 µM -40% | [7]; at 33.0 µM 4% | [8]; [17] -1% | [9]; at 1.2 µM -29% | [9]; at 3.7 µM -20% | [9]; at 11.0 µM 8% | [9]; at 33.0 µM 69% | [10]; [17] 43% | [11]; at 1.2 µM -9% | [11]; at 3.7 µM -4% | [11]; [17] 12% | [11]; at 11.0 µM 26% | [12]; at 1.2 µM -48% | [12]; at 3.7 µM -46% | [12]; at 11.0 µM -32% | [12]; at 33.0 µM 56% | [15]; at 1.2 µM -34% | [15]; at 3.7 µM -27% | [15]; at 11.0 µM 0% | [13]; at 1.2 µM -34% | [13]; at 3.7 µM -37% | [13]; at 11.0 µM -27% | [13]; at 33.0 µM 54% | [14]; [17] 9% | [16]; at 1.2 µM -43% | [16]; at 3.7 µM -34% | [16]; at 11.0 µM -12% | [16]; at 33.0 µM 48%
